Screening results: PubChem, National Center for Advancing Translational Sciences (NCATS)
This excerpt belongs to a sample that is enriched for hits.
TDP1 cell CPT = DT40-hTDP1 cell growth loss with CPT; chicken DT40 Tdp1-/-;hTDP1 cells + 20 nM CPT, ATP luminescence, 48 h; Potency, µM (highest dose often 46.2 µM), without a hit: top-dose activity change, negative = growth inhibition, hits mostly inhibitors; hit rate 12% among 420,000; AID 686979; note: potency is the fitted concentration of half-maximal effect; nearly all actives have a fitted effect of over 55% in size
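Chicken DT40 Tdp1-/- cells stably complemented with human TDP1 were seeded at 400 cells/well in medium containing 20 nM camptothecin, exposed to pin-transferred compounds, and grown at 37 °C for at least 48 hr. Viability was read as ATP luminescence.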
HT1080 IDH1KD tx = HT-1080 IDH1 knockdown cell toxicity (counter line); HT-1080 IDH1 knockdown viability, ATP luminescence, 48 h; hit rate 2% among 360,000; Potency, µM (highest dose often 46.1 µM), inactives show at the highest dose activity, negative = toxicity, usual class: cytotoxic; AID 686971;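 note: potency is the fitted concentration of half-maximal effect; 0% = DMSO wells and -100% = cell-free medium wells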
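Viability of IDH1-knockdown HT-1080 fibrosarcoma cells was assessed by CellTiter-Glo after 48 h at 37 °C with titrated compound; concentration-effect curves were classified by fit quality and response size.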
HT1080NT lethal = kills 2HG-producing HT-1080-NT fibrosarcoma cells. hit rate 1.6% among 360,000. HT-1080-NT fibrosarcoma viability, CellTiter-Glo ATP luminescence, 48 h. Potency, µM (titrated, usually from 46.1 µM), inactives show at the highest dose activity, negative = less viability, most hits filed as cytotoxic;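 note: NT is the 2HG producing partner of a matched IDH1 knockdown line; potency is the fitted concentration of half-maximal effect; 0% = DMSO-treated cells and -100% = media-only wells without cells; nearly all actives have a fitted effect of over 55% in size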
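750 cells/well, RPMI + 5% FBS; 2 h settle, compound pin-transfer, 48 h at 37 degrees C. CellTiter-Glo 10 min RT, luminescence. Normalized to DMSO and media-only wells.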
DT40 TDP1 no CPT = qHTS for Inhibitors of human tyrosyl-DNA phosphodiesterase 1 (TDP1): qHTS in cells in absence of CPT; DT40 Tdp1-/- hTDP1 cells, no CPT, ATP luminescence, 48 h; Potency, µM (top dose mostly 46.2 µM), inactives show at the top dose activity change, negative = growth inhibition, hits mostly inhibitors; hit rate 15% among 420,000; AID 686978, 2013; note: potency is the fitted concentration of half-maximal effect; nearly all actives have a fitted effect of over 55% in size
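Chicken DT40 Tdp1-/- cells stably complemented with human TDP1 were seeded at 400 cells/well with DMSO in place of 20 nM camptothecin. After compound pinning, cells grew at least 48 hr at 37 °C; viability read by CellTiter-Glo luminescence.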
ALOX12 inh = blocks human arachidonate 12S-lipoxygenase. purified 12hLO, xylenol orange hydroperoxide absorbance. P18054. Potency, µM (series often up to 108 µM), for the others: top-dose activity change, negative = inhibition, actives largely listed as inhibitors. hit rate 1.1% among 580,000. AID 1671190; note: potency is the fitted concentration of half-maximal effect
Target sequence (P18054 whole entry, looked up): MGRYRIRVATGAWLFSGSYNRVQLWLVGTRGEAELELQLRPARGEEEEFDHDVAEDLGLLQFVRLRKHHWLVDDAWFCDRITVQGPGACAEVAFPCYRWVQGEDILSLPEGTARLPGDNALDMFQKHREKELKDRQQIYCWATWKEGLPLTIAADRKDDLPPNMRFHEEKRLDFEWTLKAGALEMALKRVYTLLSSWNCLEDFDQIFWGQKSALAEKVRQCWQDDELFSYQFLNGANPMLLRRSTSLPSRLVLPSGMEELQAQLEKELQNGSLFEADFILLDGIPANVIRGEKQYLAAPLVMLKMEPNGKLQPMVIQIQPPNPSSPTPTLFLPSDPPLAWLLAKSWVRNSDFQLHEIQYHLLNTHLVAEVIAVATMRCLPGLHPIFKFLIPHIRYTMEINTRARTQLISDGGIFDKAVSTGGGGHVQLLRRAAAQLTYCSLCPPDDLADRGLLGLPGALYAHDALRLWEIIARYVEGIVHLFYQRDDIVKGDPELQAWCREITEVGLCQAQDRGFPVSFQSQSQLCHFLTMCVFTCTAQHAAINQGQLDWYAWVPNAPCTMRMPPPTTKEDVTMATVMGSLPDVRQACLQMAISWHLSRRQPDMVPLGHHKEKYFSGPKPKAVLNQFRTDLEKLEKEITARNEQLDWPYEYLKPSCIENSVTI
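Purified human 12hLO at 150 nM in 25 mM Hepes, 0.01% Triton X-100, pH 7.0, preincubated 15 min at room temperature with compound. Reaction started with 40 uM arachidonic acid, 30 min at room temperature. Hydroperoxide measured by Fe-xylenol orange, 573/405 nm absorbance ratio.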
IL-1B inflam inh = blocks inflammasome-driven IL-1 beta release; THP-1 LPS/ATP IL-1B secretion, AlphaLISA, 16 h; active compounds read low; activity change, % at 57.5 µM; hit rate 4.7% among 360,000; AID 743279; in the data active = activity change below about -50%; inconclusive = mostly about -30% to -49%
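Secreted IL-1B measured by AlphaLISA bead assay after 16 h compound exposure of THP-1 cells; compounds (final up to 57.5 uM) added 1 h before LPS (250 ng/mL) and ATP (1.25 mM) stimulation; lower signal means less secretion.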
The depositor's hits bear a star; ? = inconclusive; . = no result shown; [ ] = another dose, or the depositor's remark. Unless noted, calls come from the whole dose curve; as a rule, active = well fitted curve in the direction sought with a large enough effect; inconclusive = small, poorly fitted or top-dose-only effect, or another doubt; inactive = no such curve, though single readings can be large; an effect the other way counts as inactive or inconclusive. Unless noted, % is set by controls: 0 for no effect and ±100 for the full control effect.

SMILES | TDP1 cell CPT | HT1080 IDH1KD tx | HT1080NT lethal | DT40 TDP1 no CPT | ALOX12 inh | IL-1B inflam inh
CN(C)CCCn1cnc2c(c1=N)C(c1ccccc1)c1ccc3ccccc3c1O2 (stereo unspecified) | 6.5µM* | ? | ? | ? | ? | -10
Cc1ccc(OCC(=O)Nc2c(Cl)ccc3nsnc23)cc1C | . | . | . | . | -15% | .
O=C(Cc1cccc2ccccc12)OCn1nnc2ccccc2c1=O | -8% | -1% | 0% | -4% | 13% | 14
Cc1cc(NC2CCCC2)n2nc(C)c(-c3ccccc3)c2n1 | ? | -24% | -4% | ? | 0% | -74*
Cc1cccc(-c2nc3n(CC(=O)N4CCC(C)CC4)c(C)cc(=O)n3n2)c1 | . | . | . | . | 44% | .
CC(=O)NC(NC(=S)Nc1cccc(Br)c1)C(Cl)(Cl)Cl (stereo unspecified) | ? | ? | -24% | ? | ? | -60*
C(#CC1CCCCC1)c1ccc2c(c1)COc1c3ccccc3nn1-2 | -15% | -2% | 12% | -9% | -11% | 75
Cc1ccc(-c2cc(NC=O)c3ncc(-c4cccc(C(=O)N(C)C)c4)n3c2)cc1 | ? | ? | ? | ? | -27% | -14
CCCSc1oc(-c2ccco2)nc1S(=O)(=O)c1ccc(Cl)cc1 | ? | . | . | ? | 40µM* | .
Cc1ccc(S(=O)(=O)N2CCCCC2)cc1NC(=O)CSc1ccc2c(c1)OCCO2 | 23µM* | -9% | -3% | ? | -12% | -8
COc1ccc(C(C(=O)NC2CCCCC2)N(Cc2cccs2)C(=O)Cc2c[nH]c3ccccc23)cc1 (stereo unspecified) | 4.6µM* | ? | ? | 18µM* | -8% | -59*
O=C(N/N=C/c1ccc(-c2ccccc2)cc1)C1CC1 | . | . | . | . | -29% | .
Cc1[nH]nc2ccc(-c3cncc(OC[C@@H](N)Cc4ccccc4)c3)cc12 | . | . | . | . | 7.7µM* | .
CC1CCC(N(CCCN)Cc2ccco2)CC1C (stereo unspecified) | 29µM* | -15% | -7% | 21µM* | 23% | ?
COc1ccc(CCN(C)C2CCCN(C(=O)c3sccc3C)C2)cc1OC (stereo unspecified) | -18% | 4% | 17% | -17% | 0% | 13
Cc1nn(-c2ccccc2)c2[nH]c(=O)c(CNCc3ccc4c(c3)OCO4)cc12 | 18µM* | 14% | 5% | 15µM* | -2% | -15
O=C(NCC1CCCCO1)c1coc(COc2cccc(C(F)(F)F)c2)n1 (stereo unspecified) | . | . | . | . | -27% | .
COC(=O)[C@@H]1Cc2ncn(Cc3ccc(OC)cc3)c2CN1S(=O)(=O)c1cccc2cccnc12 | . | . | . | . | 36% | .
Cc1nn(C)c(Cl)c1NC(=O)OCc1ccc(Cl)cc1Cl | 15µM* | -26% | -2% | 13µM* | -9% | -4
COc1cc(N/N=C(\C)c2ccc(O)c(C)c2)nc(-c2ccccc2)n1 | ? | ? | 21µM* | ? | -3% | -59*
CCOc1ccc(CCNC(=O)CCCc2nnc3n(CC(C)C)c(=O)c4sccc4n23)cc1 | ? | . | . | 18µM* | -17% | .
COc1ccc(N2CCN(C(=O)CSCc3ccc(C)cc3)CC2)cc1 | 21µM* | . | . | 18µM* | ? | .
CCOc1ccccc1C(=O)NCc1nnc2ccc(-c3ccc(C)c(C)c3)nn12 | . | . | . | . | 35% | .
O=C(CSc1nc(-c2ccccc2)[nH]c1-c1ccccc1)Nc1ccc2c(c1)OCCO2 | 10µM* | . | . | 9.2µM* | 0% | .
COc1ccc(CC(=O)Nc2cccc(-c3nnc(-c4ccccc4)o3)c2)cc1OC | 5.8µM* | -21% | ? | 2.3µM* | -3% | -72*
COc1ccc(CNC(=O)C2CCN(c3cc(C(F)(F)F)nc(C)n3)CC2)c(OC)c1 | . | . | . | . | 9% | .
